In the library only some 10% were active in any assay of this set; here they are far more common.
hNpr1 antagonist: blocks ANP-stimulated signaling of human Npr1 receptor. Potency, µM (doses to about 46.3 µM), without a hit: at the top dose activity change, negative = inhibition, usual class: inhibitors. 76,000 compounds, 1.6% hits. AID 1347048. HEK293 hNpr1 GloSensor cGMP, ANP-stimulated luminescence; calls by dose curve; also: nearly all actives have a fitted effect of over 60% in size
Target sequence (P16066 whole entry, looked up): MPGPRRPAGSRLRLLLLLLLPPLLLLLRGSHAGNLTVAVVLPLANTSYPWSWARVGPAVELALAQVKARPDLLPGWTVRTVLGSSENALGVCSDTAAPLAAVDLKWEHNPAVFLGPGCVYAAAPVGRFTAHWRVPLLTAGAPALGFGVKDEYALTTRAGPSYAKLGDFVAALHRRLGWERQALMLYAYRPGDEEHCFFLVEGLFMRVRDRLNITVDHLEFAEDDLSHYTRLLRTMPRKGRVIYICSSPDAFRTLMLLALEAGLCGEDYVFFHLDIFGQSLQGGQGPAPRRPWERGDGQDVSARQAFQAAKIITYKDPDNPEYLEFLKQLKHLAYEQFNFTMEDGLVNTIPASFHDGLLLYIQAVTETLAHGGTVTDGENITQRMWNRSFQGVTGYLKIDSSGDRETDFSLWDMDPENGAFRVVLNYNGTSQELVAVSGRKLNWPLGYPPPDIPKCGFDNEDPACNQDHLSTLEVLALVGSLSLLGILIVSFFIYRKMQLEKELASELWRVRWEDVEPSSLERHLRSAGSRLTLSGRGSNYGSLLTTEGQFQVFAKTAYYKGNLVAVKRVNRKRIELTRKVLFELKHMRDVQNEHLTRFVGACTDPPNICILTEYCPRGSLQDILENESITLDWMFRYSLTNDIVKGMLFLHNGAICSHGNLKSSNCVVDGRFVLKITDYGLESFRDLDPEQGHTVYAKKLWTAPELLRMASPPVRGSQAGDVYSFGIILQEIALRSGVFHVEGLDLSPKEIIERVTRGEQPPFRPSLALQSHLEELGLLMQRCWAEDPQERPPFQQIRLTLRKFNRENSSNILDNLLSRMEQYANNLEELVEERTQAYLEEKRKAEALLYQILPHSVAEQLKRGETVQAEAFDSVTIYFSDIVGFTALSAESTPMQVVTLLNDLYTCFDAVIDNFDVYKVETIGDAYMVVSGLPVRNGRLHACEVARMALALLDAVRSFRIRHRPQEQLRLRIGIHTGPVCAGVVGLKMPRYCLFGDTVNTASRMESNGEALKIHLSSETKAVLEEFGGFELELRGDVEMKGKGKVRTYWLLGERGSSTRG
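HEK293 cells stably expressing human Npr1 and cGMP GloSensor pGS-40F, loaded 2 h with 2% GloSensor reagent, given compound 30 min at room temperature. Luminescence read before and 20 min after 0.1 nM hNppA.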
Luciferase inh: Photinus pyralis luciferase inhibition. 76,000 compounds, 2.5% hits. P08659. Potency, µM (top dose mostly 115 µM), hits mostly inhibitors. purified P. pyralis luciferase, luminescence, biochemical; also: nearly all actives have a fitted effect of over 65% in size
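Purified P. pyralis luciferase (10nM final) in 50mM Tris acetate pH 7.5, 10mM Mg acetate, 0.01% Tween-20, 0.05% BSA with 10uM D-luciferin and 10uM ATP. Compounds titrated qHTS. Luminescence imaged on CCD.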
GPT2 inhibitor: blocks human glutamate pyruvate transaminase 2; Q8TD30; Recombinant GPT2, coupled pyruvate oxidase/HRP Amplex Red fluorescence; Potency, µM (titrated, usually from 57.7 µM), for inactives: at the top dose activity change, negative = inhibition, usual class: inhibitors; 100,000 compounds, 0.25% hits; AID 1671188; also: nearly all actives have a fitted effect of over 60% in size
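Inhibition is scored from Amplex Red fluorescence generated when pyruvate oxidase and HRP act on pyruvate released by GPT2. Reactions contain 10ng/uL enzyme, 250uM a-KG and 2mM L-alanine and run 30 min at room temperature.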
3T3 cytotox: NIH 3T3 cell cytotoxicity | NIH 3T3 viability, CellTiter-Glo ATP luminescence, 48-72 h | Potency, µM (titrated, usually from 96.7 µM), inactives show at the highest dose activity change, negative = cytotoxicity, hits mostly inhibitors | 94,000 compounds, 4.3% hits; also: nearly all actives have a fitted effect of over 55% in size
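Viability of NIH 3T3 cells after 48 or 72 hr compound treatment at 37 °C was assessed by CellTiter-Glo, with luminescence imaged following a 10 min room-temperature step.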
HEK cytotox: kills HEK 293 cells. HEK 293 viability, ATP luminescence (CellTiter-Glo), 48-72 h. Potency, µM (highest dose often 115 µM), for inactives: at the highest dose activity change, negative = cytotoxicity, actives largely listed as inhibitors. 94,000 compounds, 6.6% hits. AID 1345083; also: nearly all actives have a fitted effect of over 60% in size
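Luminescence from cellular ATP, measured with CellTiter-Glo, indicates HEK 293 viability. Cells plated at 250 cells/well are treated with compound for 48 or 72 hr at 37 degree Celsius before reagent addition.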
* = called active by the depositor; i = inactive; ? = inconclusive; . = no result shown; ! = not active in a repeat; [ ] = another dose, or the depositor's remark. Unless noted, calls follow the shape of the dose curve; as a rule, active = well fitted curve in the direction sought with a large enough effect; inconclusive = small, poorly fitted or top-dose-only effect, or another doubt; inactive = no such curve, though single readings can be large; an effect the other way counts as inactive or inconclusive. % is scaled to controls: 0 for no effect and ±100 for the full control effect; potency is read from the fitted curve at half-maximal effect.

SMILES | hNpr1 antagonist | Luciferase inh | GPT2 inhibitor | 3T3 cytotox | HEK cytotox
COCCNC(=O)C1COC2(CCN(C(=O)c3ccccc3F)CC2)N1C(=O)c1ccco1 (centres undefined) | 1% | i | i | -12% | -10%
Cc1ccc(C2NC(=O)N(CC(=O)Nc3ccc(Br)c(C)c3)C3=C2C(=O)OC3)cc1 (centres undefined) | ? | i | 2% | 35µM* | ?
CC(=O)Nc1ccc(S(=O)(=O)N[C@H]2CO[C@H]3[C@@H]2OC[C@@H]3n2nnnc2-c2ccc3c(c2)OCO3)cc1 | 4% | i | i | -16% | -9%
O=c1[nH]c(C2CCCN(CC3CCCC3)C2)nc2ccc(F)cc12 (centres undefined) | 0% | i | i | 40µM* | 32µM*
CCOC(=O)c1ccc(N2CCN(CCC3c4cccnc4C(=O)N3c3c(C)cccc3C)CC2)cc1 (centres undefined) | . | . | 4%[27.3 µM] | ? | 35µM*
CCOc1ccccc1NC(=O)Nc1ccc(-c2nnc3n2CCCC3)cc1 | -3% | i | i | -2% | -8%
CC1=C[C@@H](CN2CCN(CCO)CC2)[C@H](C(C)C)C[C@H]1Cc1nnc(-c2ccc(N(C)C)cc2)o1 | 1% | i | 1% | 20µM* | 14µM*
COc1ccc(CN2C[C@H](O)C[C@H]2c2nc(-c3ccc(C)c(F)c3)no2)cc1 | 7%[70.6 µM] | 35µM* | -12%[88.5 µM] | ? | ?
COc1ccc(-c2cc(C[C@H]3CNCC[C@H]3CC(=O)NCc3ccc4c(c3)OCO4)no2)cc1 | -16% | i | ? | 79µM* | ?
O=C(c1ccc(F)cc1)N1Cc2[nH]cnc2C[C@H]1c1nc(-c2ccc(Cl)cc2)no1 | -21%[70.6 µM] | i | 1%[88.5 µM] | ? | ?
COc1cccc(-c2ccc(CN3CCCC(N[S+](=O)([O-])c4cccs4)C3)cc2)c1 (centres undefined) | . | . | -11% | 32µM* | 13µM*
Cc1ccc(NC(=O)c2cc3n(n2)CC(c2ccc(Cl)cc2)OC3)cc1 (centres undefined) | ? | i | 2% | ? | ?
COc1cccc(CNC(=O)c2cc(-c3ccsc3)nc3c2cnn3C)c1 | . | . | i | 25µM* | 56µM*
O=C1CC(c2ccccc2)N(Cc2ccncc2)CCCN(C(=O)NCc2ccccc2)CCN1 (centres undefined) | 4% | i | i | -20% | -9%
Cc1ccc(Nc2ccnc(N3CCC(NC(=O)c4ccc(Cl)cc4)CC3)n2)cc1 | . | . | i | 32µM* | 22µM*
COc1ccc(-c2cc(N3CCC(NC(=O)c4cc(C)ccc4C)C3)n[nH]2)cc1 (centres undefined) | -11% | i | -18% | ? | ?
Cc1cccc(-c2cccc(CN3CCC(NC(=O)c4cccc(Cl)c4)CC3)c2)c1 | . | . | i | 20µM* | 28µM*
Cc1cccc(-c2nc3ccc(C(=O)NCC(C)C)cc3o2)n1 | . | . | i | ? | ?
Cc1ccccc1Cn1cc(-c2ccncc2)cc1C(=O)Nc1ccc2c(c1)OCO2 | -16% | ? | i | ? | 35µM*
O=C(Nc1ccc(C(F)(F)F)cc1)N[C@H]1[C@H](O)[C@H](O)C[C@@H]1c1ccccc1 | -13%[70.6 µM] | i | i | 79µM* | ?
CN(C)c1ccc(C(=O)N[C@H]2CO[C@H]3[C@@H]2OC[C@@H]3Nc2nccc(-c3cccs3)n2)cc1 | -26% | ? | 3% | ? | 45µM*
Cc1cccc(-n2cc(CN3CCCC(C)(O)C3)c(-c3cccc(F)c3)n2)c1 (centres undefined) | 6% | 18µM* | -4% | 89µM* | ?
O=C(c1nccc2ccccc12)N1CCC(N2C(=O)C(OCC3CC3)C23CCCCC3)CC1 (centres undefined) | 3% | i | i | -15% | ?
COCCC1(NS(C)(=O)=O)CCN(C(=O)Nc2ccc3c(c2)OCCO3)CC1 | 4% | i | i | -3% | 2%
COc1ccc(NC(=O)Nc2cccn3nc(C)nc23)cc1 | -14% | 18µM* | ? | ? | ?
SMILES | hNpr1 antagonist | Luciferase inh | GPT2 inhibitor | 3T3 cytotox | HEK cytotox
COc1ccc(-c2nc3c(c(=O)[nH]2)CCN(S(=O)(=O)c2cccc4cccnc24)C3)cc1 | 2% | i | i | -3% | -2%
Cc1c(-c2ccc(F)cc2)[nH]c2ccc(CNC(=O)[C@@H]3CCCO3)cc12 | -17% | 35µM* | 1% | ? | 50µM*
Cc1ccc(CN2Cc3[nH]cnc3C[C@H]2c2nc(-c3ccc4ccccc4c3)no2)cc1 | -27%[70.6 µM] | 63µM* | -5%[88.5 µM] | 45µM* | 63µM*
COC(=O)CNC(=O)c1cc(-c2cccc(F)c2)nc2c1cnn2C | . | . | . | ? | -13%[172 µM]
O=C(c1ccc2oc(-c3ccncc3)nc2c1)N1CCCCC1 | . | . | -13% | ? | 40µM*
CN1C(=O)N(C)C2(CCN(Cc3cc(F)ccc3F)C2)C1=O (centres undefined) | . | . | -9% | -6% | i
COc1ccc(-c2noc(-c3cccn3CC(=O)N3CCC(C)CC3)n2)cc1F | -18% | 11µM* | -7% | ? | -20%
COc1ccc(Nc2ccnc(N3CCC(NC(C)=O)CC3)n2)cc1 | . | . | -1% | -20% | -9%
O=C(NCc1cccnc1)c1nc(-c2ccc(F)cc2)c2ccccn12 | -3% | i | i | ? | ?
CC(C)c1noc(CN(C)C(=O)c2csc3nc(-c4ccc(F)cc4)cn23)n1 | ? | i | 3% | ? | 45µM*
CCOc1ccc2c(n1)CCN(C(=O)Cc1cccc(OC)c1)C2 | 0% | i | -3% | -20% | 1%
Cc1ccsc1C(=O)NC1CCN(c2cc(-c3ccc(Cl)cc3)[nH]n2)C1 (centres undefined) | -23% | i | -25% | ? | 50µM*
CNC(=O)CCn1ncc2cc(OCc3ccccc3-c3cccc(OC)c3)ccc21 | -12%[70.6 µM] | 45µM* | 0%[88.5 µM] | ? | 79µM*
CCOC(=O)C1CCN(C(=O)c2ccc3oc(-c4ccnc(Cl)c4)nc3c2)CC1 | . | . | i | -16% | -13%
O=C([C@@H]1CCCN1c1nccc(Nc2ccccc2Cl)n1)N1CCCC1 | . | . | 2% | ? | ?
Cc1c(-c2ccccc2F)[nH]c2ccc(CNC(=O)CCn3cnnc3)cc12 | 0% | ? | -10% | ? | -9%
COc1ccc(C(=O)N2CCC3(CC2)CC(Cc2nc(-c4ccccc4)no2)CCO3)cc1 (centres undefined) | 7.1µM* | ? | i | ? | 13µM*
Cn1ncc2c(C(=O)NCCc3ccc(Cl)cc3)cc(-c3cccnc3)nc21 | . | . | i | ? | 32µM*

Screening data: PubChem BioAssay, National Center for Advancing Translational Sciences (NCATS)
